Rows were chosen to be rich in hits. Some 21% of all compounds tested hit in one or more screens of this group.
IL-1B inflam inh = qHTS for Inhibitors of Inflammasome Signaling: IL-1-beta AlphaLISA Primary Screen; AID 743279, 2014; actives 4.7% (n = 360,000); THP-1 LPS/ATP IL-1B secretion, AlphaLISA, 16 h; stronger effect = lower value; activity change, % at 57.5 µM; in the data active means activity change below about -50%; inconclusive means mostly about -30% to -49%
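Secreted IL-1B measured by AlphaLISA bead assay after 16 h compound exposure of THP-1 cells; compounds (final up to 57.5 uM) added 1 h before LPS (250 ng/mL) and ATP (1.25 mM) stimulation; lower signal means less secretion.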
Gal4-VP16 FLuc = VP16 counterscreen qHTS for inhibitors of ROR gamma transcriptional activity; Potency, µM (series often up to 53.6 µM), actives largely listed as inhibitors; Drosophila S2 Gal4-VP16 UAS-luciferase, luminescence, 20 h; actives 3.5% (n = 310,000);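 further: Gal4-VP16 expression switched on by copper sulfate through the metallothionein promoter; nearly all actives have a fitted effect of over 50% in size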
RORg inh = qHTS for inhibitors of ROR gamma transcriptional activity | Nuclear receptor ROR-gamma (Mus musculus), P51450 | Drosophila S2 Gal4-RORgamma UAS-luciferase reporter, 20 h | Potency, µM (titrated, usually from 53.6 µM), usual class: inhibitors | actives 5.4% (n = 310,000); further: nearly all actives have a fitted effect of over 60% in size
Target sequence (P51450 whole entry, looked up, the tested form may be a part): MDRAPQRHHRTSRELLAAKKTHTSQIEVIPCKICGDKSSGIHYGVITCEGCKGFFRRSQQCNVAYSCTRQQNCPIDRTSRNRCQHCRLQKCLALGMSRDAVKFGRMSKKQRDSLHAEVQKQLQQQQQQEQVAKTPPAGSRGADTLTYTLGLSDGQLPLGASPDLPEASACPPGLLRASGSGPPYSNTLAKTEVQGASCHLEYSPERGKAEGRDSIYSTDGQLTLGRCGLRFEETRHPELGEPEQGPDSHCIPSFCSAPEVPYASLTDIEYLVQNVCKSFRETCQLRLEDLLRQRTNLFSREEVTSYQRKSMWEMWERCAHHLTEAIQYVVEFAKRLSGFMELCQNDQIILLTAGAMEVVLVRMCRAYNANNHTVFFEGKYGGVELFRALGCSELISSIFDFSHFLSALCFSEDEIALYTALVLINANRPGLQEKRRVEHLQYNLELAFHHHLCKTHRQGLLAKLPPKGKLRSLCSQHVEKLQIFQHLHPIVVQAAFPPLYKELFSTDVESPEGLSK
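Read-out: Photinus luciferase luminescence; inhibitors lower reporter signal. Insect Schneider cells with Gal4-ROR gamma fusion under metallothionein promoter, UAS reporter; 700 uM final copper sulfate induction, 20 hr, ambient temperature.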
TDP1 cell noCPT = qHTS for Inhibitors of human tyrosyl-DNA phosphodiesterase 1 (TDP1): qHTS in cells in absence of CPT; DT40 Tdp1-/- hTDP1 cells, no CPT, ATP luminescence, 48 h; Potency, µM (doses to about 46.2 µM), most hits filed as inhibitors; actives 15% (n = 420,000); further: nearly all actives have a fitted effect of over 55% in size
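Cells were dispensed at 400 per well, compounds added by pin tool, plates incubated ≥48 hr at 37 °C, then CellTiter-Glo added for 30 min at room temperature before luminescence reading. Line: DT40 Tdp1-/- complemented with hTDP1; camptothecin omitted.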
ELG1 repair inh = qHTS screen for small molecules that inhibit ELG1-dependent DNA repair in human embryonic kidney (HEK293T) cells expressing luciferase-tagged ELG1; HEK293T ELG1-luciferase reporter, luminescence, 16 h; DNA damage induced by 5-fluorouridine; Potency, µM (top dose mostly 46.1 µM), most hits filed as inhibitors; actives 2.3% (n = 330,000); AID 504467, 2011; further: nearly all actives have a fitted effect of over 55% in size
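In this reporter screen, reduction of luminescence relative to DMSO vehicle indicated activity. Compounds and 5-fluorouridine were added together to 2,000 cells per well, incubated for 16 hr at 37 °C, then developed with ONE-Glo.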
DT40 TDP1 CPT = qHTS for Inhibitors of human tyrosyl-DNA phosphodiesterase 1 (TDP1): qHTS in cells in presence of CPT. chicken DT40 Tdp1-/-;hTDP1 cells + 20 nM CPT, ATP luminescence, 48 h. Potency, µM (highest dose often 46.2 µM), most hits filed as inhibitors. actives 12% (n = 420,000); further: nearly all actives have a fitted effect of over 55% in size
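Chicken DT40 Tdp1-/- cells stably complemented with human TDP1 were seeded at 400 cells/well in medium containing 20 nM camptothecin, exposed to pin-transferred compounds, and grown at 37 °C for at least 48 hr. Viability was read as ATP luminescence.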
Each line names hits and unclear results; the compound was inactive in the other large screens; ! = repeats disagree. Unless noted, the call rests on the fitted dose curve; in most records, active means well fitted curve in the direction sought with a large enough effect; inconclusive means small, poorly fitted or top-dose-only effect, or another doubt; inactive means no such curve, though single readings can be large; an effect the other way counts as inactive or inconclusive.

CC(C)(C)c1ccc(C(=O)OC/C(O)=C(\C#N)c2nc3ccccc3s2)cc1	TDP1 cell noCPT inconclusive, DT40 TDP1 CPT inconclusive
COc1ccc(-c2cc3nc(C)cc(-c4ccc(OC)cc4)n3n2)cc1	TDP1 cell noCPT inconclusive, DT40 TDP1 CPT inconclusive
C=CCNC(=S)NNC(=O)c1csc(C)c1C	Gal4-VP16 FLuc 7.9µM, RORg inh inconclusive
Cc1ccc2c(c1C)NC(=O)C21N2CCCC2C(C(=O)c2ccc3ccccc3c2)C12C(=O)Nc1ccccc12 (stereo not drawn)	IL-1B inflam inh inconclusive, RORg inh inconclusive, TDP1 cell noCPT 12µM, DT40 TDP1 CPT 23µM
Cc1cnc(-n2ncc(C(=O)NCC(C)(C)N3CCOCC3)c2C(C)C)nc1-c1ccc(F)cc1	none (no result: IL-1B inflam inh, Gal4-VP16 FLuc, RORg inh, ELG1 repair inh)
Cn1c(-c2ccc3nc(N)sc3c2)nc2cc(N)ccc21	Gal4-VP16 FLuc inconclusive, TDP1 cell noCPT 23µM, ELG1 repair inh inconclusive, DT40 TDP1 CPT inconclusive
CCCN1CCC(=O)N(CCO)CC1	none
COc1ccccc1CN1CCOc2ccc(C(C)(O)COc3ccccc3)cc2C1 (stereo not drawn)	none (no result: IL-1B inflam inh, Gal4-VP16 FLuc, RORg inh, ELG1 repair inh)
CCCCNC(=S)NNC(=O)c1ccncc1	RORg inh inconclusive
O=C(CCCN1C(=O)/C(=C\c2ccccc2)SC1=S)Nc1ccc(C(=O)O)cc1	none
CC(C)COC(=O)N(C)C[C@@H]1OCc2cnnn2CCCC(=O)N([C@H](C)CO)C[C@H]1C	none (no result: Gal4-VP16 FLuc, RORg inh, ELG1 repair inh)
Cn1c(=O)n(Cc2ccccc2Br)c2ccccc21	none
CCOC(=O)c1cc(-c2ccc(OC)c(S(=O)(=O)N3CCN(c4ccccc4)CC3)c2)on1	TDP1 cell noCPT 21µM, DT40 TDP1 CPT 16µM (no result: IL-1B inflam inh, Gal4-VP16 FLuc, RORg inh, ELG1 repair inh)
Cc1cc(C)c2c(SC(C)C)nc(N)nc2n1	TDP1 cell noCPT 18.4µM, DT40 TDP1 CPT inconclusive
NC(=O)C1(N2CCCCC2)CCN(c2nc(-c3ccccc3)cs2)CC1	TDP1 cell noCPT 16µM, ELG1 repair inh inconclusive, DT40 TDP1 CPT 21µM
COc1cc2nc(N3CCCN(C)CC3)nc(NC3CCOCC3)c2cc1OC	TDP1 cell noCPT 7.1µM, DT40 TDP1 CPT 11µM (no result: IL-1B inflam inh, Gal4-VP16 FLuc, RORg inh, ELG1 repair inh)
O=C(CSc1ccc(Cl)cc1)c1ccco1	Gal4-VP16 FLuc inconclusive, TDP1 cell noCPT 23.1µM, ELG1 repair inh inconclusive, DT40 TDP1 CPT 16.4µM
COCCNC(=O)Cn1nc(-c2ccccc2F)ccc1=O	none
CCCn1c(SCC(=O)NC2CCCCC2)nnc1-c1ccncc1	DT40 TDP1 CPT 29.1µM
COc1cc(Cl)c(NS(=O)(=O)c2ccc(-c3coc(C)n3)cc2)c(OC)c1	TDP1 cell noCPT 4.1µM, DT40 TDP1 CPT 3.7µM (no result: IL-1B inflam inh, Gal4-VP16 FLuc, RORg inh, ELG1 repair inh)
COc1cccc(CN2CCC3(CCC(CNC(=O)c4ccccc4)O3)CC2)c1 (stereo not drawn)	none (no result: IL-1B inflam inh, Gal4-VP16 FLuc, RORg inh, ELG1 repair inh)
CCNc1nc(NC(C)C)nc(Oc2ccc(OCCOc3ccc(C)cc3)nn2)n1	TDP1 cell noCPT inconclusive, ELG1 repair inh inconclusive, DT40 TDP1 CPT 21µM
CCCCn1c(SCC(=O)c2ccccc2)nc2ccsc2c1=O	IL-1B inflam inh -59, RORg inh inconclusive, TDP1 cell noCPT 18µM, ELG1 repair inh inconclusive, DT40 TDP1 CPT inconclusive
O=C(CCSc1ccc(Cl)cc1)c1ccco1	IL-1B inflam inh -96.3, Gal4-VP16 FLuc inconclusive, RORg inh 11.2µM, TDP1 cell noCPT 2.06µM, DT40 TDP1 CPT 2.06µM
COc1ncnc2c1ncn2CCCN1CCN(C(=O)C2CC2)CC1	none (no result: Gal4-VP16 FLuc, RORg inh, ELG1 repair inh)

Assay outcomes as filed in PubChem.
